Screens: PubChem BioAssay, National Center for Advancing Translational Sciences (NCATS)
This is a sample that favours compounds with a hit; in the whole collection about 0.93% have one here.
Six1-Eya2 blk: qHTS Assay for Inhibitors of the Six1/Eya2 Interaction; actives 0.56% (n = 360,000); AID 651725, 2012; activity change, % (no concentration beside the values); AlphaScreen GST-Six1/His-Eya2 binding, biochemical; stronger effect = lower value; Homeobox protein SIX1 (Homo sapiens) + Protein phosphatase EYA2 (Homo sapiens), …
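Compounds are tested against tagged Six1 and Eya2 proteins bridged by glutathione donor and nickel acceptor beads; after a one-hour incubation at 37 °C without light, AlphaScreen emission is recorded.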
PKM2 activator: qHTS Assay for Activators of Human Muscle isoform 2 Pyruvate Kinase. purified PKM2, Kinase-Glo ATP luminescence, activation; response scale: 0% is enzyme alone, no compound. Potency, µM (titrated, usually from 57.5 µM), for inactives: at the highest dose activation, usual class: activators. actives 0.34% (n = 260,000); active = well fitted activation curve with a large enough effect; inconclusive = small, poorly fitted or top-dose-only effect; inactive = no such curve, though single readings can be large or run the other way; also: potency is read from the fitted curve at half-maximal effect; nearly all actives have a fitted effect of over 55% in size
Target sequence (P14618 whole entry, looked up, canonical isoform): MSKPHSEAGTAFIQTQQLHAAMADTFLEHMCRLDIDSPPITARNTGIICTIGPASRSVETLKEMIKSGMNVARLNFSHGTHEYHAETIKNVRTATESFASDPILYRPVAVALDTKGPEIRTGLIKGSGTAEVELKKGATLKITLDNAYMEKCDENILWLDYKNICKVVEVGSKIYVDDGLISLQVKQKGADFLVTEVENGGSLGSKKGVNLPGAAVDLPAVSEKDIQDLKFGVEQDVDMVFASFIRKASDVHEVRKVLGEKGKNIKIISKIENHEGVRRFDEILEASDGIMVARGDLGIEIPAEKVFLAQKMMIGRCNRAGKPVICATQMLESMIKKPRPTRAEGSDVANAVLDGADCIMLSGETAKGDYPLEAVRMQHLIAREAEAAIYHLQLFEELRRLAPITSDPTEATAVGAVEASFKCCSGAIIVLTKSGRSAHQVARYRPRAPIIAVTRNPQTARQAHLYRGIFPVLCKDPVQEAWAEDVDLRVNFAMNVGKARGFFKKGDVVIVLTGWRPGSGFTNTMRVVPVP
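hPK-M2, >95% pure; 0.1 mM ADP / 0.5 mM PEP final; imidazole pH7.2 buffer w/ 7 mM MgCl2, 50 mM KCl; 1 h RT; Kinase-Glo lum. Intermediate enzyme activity for dual inhibitor/activator qHTS.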
MBNL1 CUG block: qHTS Assay for Inhibitors of MBNL1-poly(CUG) RNA binding; Muscleblind-like protein 1 (Homo sapiens), Q9NR56; TR-FRET MBNL1-His/biotin-(CUG)12 binding, 665/545 ratio; Potency, µM (series often up to 57.5 µM), for inactives: top-dose activity change, negative = inhibition, actives largely listed as inhibitors; actives 0.036% (n = 280,000); AID 2675, 2010; active = well fitted inhibition curve with a large enough effect in the signal ratio, with a control signal flat, not every such curve was filed as active; inconclusive = small, poorly fitted or top-dose-only effect, or effect the other way, or a change in a side signal; inactive = no such curve, though single readings can be large or run the other way; the % refers to the signal ratio; also: potency is read from the fitted curve at half-maximal effect
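TR-FRET readout: Ex 340 nm, 665/545 nm emission ratio, normalized to buffer-only (basal) and MBNL1-(CUG)12 controls. Complex of MBNL1-His with Biotin-(CUG)12, compounds 92 nM–58 uM, incubated 60 min at room temperature.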
CtBP-E1A inh: qHTS Assay for Inhibitors of the CtBP/E1A Interaction | CtBP / adenovirus E1A interaction (AlphaScreen) | AlphaScreen GST-E1A/His-CtBP binding, 1536-well; stronger effect = lower value | activity change, % (concentration not given with the values) | actives 0.49% (n = 340,000)
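Protein mix (5X: 125 nM each GST-E1A, His-CtBP) was incubated with pinned compound 2 h at 37 deg C in dark, in 50 mM Tris pH 8.0 buffer with 300 mM NaCl. Glutathione donor and nickel acceptor beads followed; AlphaScreen signal read after 1 h.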
An asterisk follows results filed as active; u = inconclusive; x = not tested or not shown; [ ] = remark or other dose. Rule as the data show it, unless noted: active = activity change below about -65%; inconclusive = mostly about -30% to -63%; inactive = weaker than that. % is scaled to controls: 0 for no effect and ±100 for the full control effect.

SMILES	Six1-Eya2 blk	PKM2 activator	MBNL1 CUG block	CtBP-E1A inh
COC(=O)[C@@]12C[C@@H](CC(=O)NCCCCc3ccccc3)C(=O)N(Cc3ccc4c(c3)OCO4)C1=CCC(C)(C)C2	-15	x	x	-1
CN(C)/C(Cn1cncn1)=C1/N=C(c2c(F)cccc2F)OC1=O	-5	25µM*	6%	x
COc1ccc(S(=O)(=O)N2CCc3ccccc3C2)cc1OC	5	3%	-4%	13
COC(=O)N1C(C)=Cc2ccccc2C1CC(C)=O (configuration not stated)	x	2%[11.5 µM]	x	x
CCCCN1C(=O)C(CC(=O)NCc2cccc3ccccc23)CC(C(=O)N2CCCCCC2)=C1C (configuration not stated)	12	x	x	-12
CC(=O)Oc1ccc(C(=O)OCC(=O)c2c(N)n(C)c(=O)n(C)c2=O)cc1OC(C)=O	-83*	-1%	-4%	-18
CSCCC(NS(=O)(=O)Cc1ccccc1)C(=O)NNc1ccccc1 (configuration not stated)	0	x	x	7
O=C(Nc1ccccc1)c1nc[nH]c1C(=O)N1CCN(c2ccccc2)CC1	4	x	x	3
CCOC(=O)c1[nH]cnc1N=Nc1c(O)ccc2ccccc12	-82*	-6%	u	-70*
C=CCn1c(COc2ccccc2)nnc1SCC(=O)N/N=C/c1ccc(C)cc1	-7	0%	-5%	-2
COc1ccc(C(CCN2CCN(c3ccccc3)CC2)c2c(O)cc(OC)cc2OC)cc1 (configuration not stated)	u	-4%	-1%	-29
C=CCNc1nc(-c2sc(NC(=O)C(C)(C)C)nc2C)c(-n2cc(-c3ccccc3)nn2)s1	-15	x	x	3
CC(=O)/C=C\c1ccc(OC(=O)c2cccnc2)cc1	-1	0%[11.5 µM]	11%	2
COc1cc(C(=O)Nc2cccc(-c3nnc(-c4ccco4)o3)c2)ccc1OC(C)=O	-86*	0%	-12%	u
COc1cc(/C=N/NC(=O)CN(Cc2ccccc2)S(=O)(=O)c2ccc3c(c2)OCCO3)ccc1O	-82*	-1%	x	-14
C[C@@H]1CN([C@@H](C)CO)S(=O)(=O)c2ccc(-c3ccccc3)cc2O[C@@H]1CN(C)Cc1ccccc1C(=O)O	2	x	x	7
O=C(Cc1ccccc1)Nc1cccc(N2C(=O)C=CC2=O)c1	-29	2.8µM*	-12%	-6
CCCCc1nc2c(c3c1C[C@H](C)OC3)CN(C(=O)C1CC1)CC2	x	8%[11.5 µM]	x	x
CCOc1ccc(CNc2ccc(CNc3ncn[nH]3)cc2)cc1	-9	0%	-5%	6
COC(=O)/C(=C1/Oc2ccc(C(C)(C)C)cc2S1)C(F)(F)F	8	-5%	2%	1
CCOC(=O)[C@]12CCCC=C1N(CCc1ccc(OC)c(OC)c1)C(=O)[C@H](CC(=O)N1CCSCC1)C2	-7	x	x	4
COc1cc2c(cc1OC)/C(=C/C(=O)N1CCOCC1)NC(C)(C)C2	5	25µM*	-16%	-4
O=[N+]([O-])c1c(Nc2ccccc2O)cc(Cl)c2nonc12	-27	3%	u	-6
CN(C)C(=O)CSc1cccc2cccnc12	-91*	5%	15%	-94*
O=c1nc(N/N=C/c2ccccn2)cn[nH]1	-91*	-40%	u	-91*
SMILES	Six1-Eya2 blk	PKM2 activator	MBNL1 CUG block	CtBP-E1A inh
CCn1c(Cl)c(C=O)s/c1=N\S(=O)(=O)c1ccccc1	-19	16µM*	u	-3
Cc1[nH]nc2c1C(c1ccco1)C(C#N)=C(N)O2 (configuration not stated)	-1	3%	7%	-23
COC(=O)[C@]12CCCCC=C1N(CCC1=CCCCC1)C(=O)[C@H](CC(=O)N1CCC(c3ccccc3)CC1)C2	-16	x	x	-11
C=CCn1c(SCc2nc3ccccc3c(=O)[nH]2)nc2scc(C3CC3)c2c1=O	-8	3.5µM*	6%	4
Cc1ccc(C(=O)N/C(=C\c2ccco2)C(=O)NCCCn2ccnc2)cc1C	-81*	-4%	7%	7
COc1cc([N+](=O)[O-])cc(/C=N/NC(=O)c2cc(C)nc3ccccc23)c1O	-93*	-2%	u	-83*
O=C(OCCOc1cccc(Cl)c1)c1ccc2ncsc2c1	44	16µM*	-2%	13
